Sampled rows, rich in hits. Any-hit rate of the full collection: about 10%.
bCat KO growth: beta-catenin-lacking colon tumor cell growth suppression; HCT116 beta-catenin knockout viability, CellTiter-Glo, 60 h; active compounds read low; viability, % at 10 µM; actives 1.5% (n = 140,000); AID 818;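 active means viability at or under a set limit, the compound median less 4 SD, cut at about 6% in these data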;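 further: 0% = Hyamine 1622 control at 20 µM and 100% = untreated cell control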
p97 ATPase inh: human p97 ATPase inhibition. P55072. recombinant p97 ATPase, Kinase-Glo ATP luminescence, 3 h. inhibition, % at 8 µM. actives 0.42% (n = 220,000); in the data active means inhibition above about 15%;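 further: 0% = DMSO vehicle and 100% = wells lacking enzyme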
Insulin prom inh: TRM-6 insulin promoter activity inhibition. TRM-6 cells (human fetal islet line), insulin promoter-eGFP reporter, imaging; reporter expression induced with tamoxifen. inhibition, % at 2 µM. actives 0.9% (n = 130,000). AID 1273;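 active means inhibition above the mean plus 3 SD, with well images judged a real hit on visual review, cut at about 60% in these data, passing the limit was not always enough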
ROMK mod: modulators of human ROMK potassium channel. actives 2% (n = 130,000). Tet-inducible ROMK, thallium flux fluorescence; actives lie on both sides. P48048. B-score at 10 µM;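 active means signal ratio slope over the read window, or its plate-corrected B-score, at least 3 SD from the plate mean, either direction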;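 further: B-score of the F/F0 ratio slope over 7 to 12 s after thallium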
Target sequence (P48048 whole entry, looked up): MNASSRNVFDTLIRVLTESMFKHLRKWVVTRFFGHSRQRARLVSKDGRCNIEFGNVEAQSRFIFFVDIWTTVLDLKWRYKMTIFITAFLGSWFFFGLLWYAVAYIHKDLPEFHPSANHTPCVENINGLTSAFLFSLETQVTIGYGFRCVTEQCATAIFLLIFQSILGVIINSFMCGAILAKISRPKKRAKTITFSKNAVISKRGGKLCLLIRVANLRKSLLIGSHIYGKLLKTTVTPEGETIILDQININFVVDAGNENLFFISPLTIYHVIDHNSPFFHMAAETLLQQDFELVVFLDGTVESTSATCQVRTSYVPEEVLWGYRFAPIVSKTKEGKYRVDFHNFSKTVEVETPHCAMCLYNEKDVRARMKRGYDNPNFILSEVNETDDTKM
PTEN del growth: PTEN-deleted cell growth suppression; HCT116 PTEN-null viability, CellTiter-Glo, 60 h; active compounds read low; AID 827; viability, % at 10 µM; actives 1.2% (n = 140,000);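 active means viability at or below a set limit, 4 SD under the median of all tested compounds, cut at about 3.7% in these data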;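 further: PTEN knockout HCT116 line with beta catenin targeted HCT116 as companion control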
L major viab: reduces viability of Leishmania major promastigotes; resazurin fluorescence viability; inhibition, % at 10 µM; actives 9% (n = 200,000); in the data active means inhibition above about 50%;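 further: promastigotes grown with compound for 44 hours at 28 °C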
Numbers without * were called inactive; . = no result shown.

SMILES | bCat KO growth | p97 ATPase inh | Insulin prom inh | ROMK mod | PTEN del growth | L major viab
O=C(c1cc2c(=O)n3ccccc3nc2s1)N1CCc2ccccc2C1 | . | 0 | . | -0.68 | . | -3
COCCn1c(SCC(=O)N2CCCCC2)nc2ccccc2c1=O | 84 | 3 | . | . | 101 | 3
Cc1ccccc1OCc1nnc(SCC(=O)Nc2c(C)n(C)n(-c3ccccc3)c2=O)n1-c1ccccc1 | 86 | -4 | -4 | . | 91 | 59*
CCN(CC)S(=O)(=O)c1cc(C(=O)Nc2ccccc2[N+](=O)[O-])ccc1Cl | 9 | -4 | 11 | 0.5 | 2.5* | 78*
COc1ccc(C(=O)Nc2ccc(Cl)c(S(=O)(=O)Nc3ccccc3OC)c2)cc1 | 13 | 7 | . | . | 14 | 39
CCN1C(=O)C(O)(CC(=O)/C=C/C=C/c2ccccc2)c2ccccc21 (stereo unspecified) | 72 | -3 | . | -0.19 | 72 | 75*
COc1ccc(C(=O)Oc2cccc3cccnc23)cc1[N+](=O)[O-] | . | -2 | . | -0.24 | . | 93*
O=C(CN1CCN(Cc2ccccc2)CC1)N1CCCc2c1c(=O)oc1ccc(O)cc21 | 38 | -2 | -17 | . | 34 | 10
c1ccc2oc(-c3ccc(Nc4nc(N5CCCCC5)nc(N5CCOCC5)n4)cc3)nc2c1 | 103 | 6 | -9 | . | 101 | 74*
Cn1cnc([N+](=O)[O-])c1S(=O)(=O)c1cccc(Cl)c1 | 1.2* | -1 | 31 | -2.5 | 0.9* | 65*
Cc1ccccc1NC(=O)C(C)O/N=C/c1cccc([N+](=O)[O-])c1 (stereo unspecified) | 89 | -2 | -3 | 0.62 | 81 | 66*
CC(C(=O)NCCCc1ccccc1)c1ccc([N+](=O)[O-])cc1 (stereo unspecified) | . | -2 | 5 | -0.056 | . | 0
O=C(CCCCCNc1nc(=S)[nH]c2ccccc12)NCCC1=CCCCC1 | . | 2 | -14 | -0.3 | . | -3
CC(C)Oc1ccc(C(=O)N(Cc2ccco2)C2CCS(=O)(=O)C2)cc1 (stereo unspecified) | 92 | -1 | -17 | -0.12 | 94 | -5
COc1cc(CNn2cn[nH]c2=S)cc(Cl)c1OCc1ccccc1 | 101 | -1 | -33 | . | 94 | -4
CCCCCCCCNC(=O)c1cccnc1SCC(=O)Nc1ccc(OC)cc1OC | 61 | -8 | 0 | -0.039 | 9 | 86*
O=[N+]([O-])c1ccc(NCCCNS(=O)(=O)c2ccccc2)c(Cl)c1 | 91 | -7 | -11 | -1.8 | 79 | 64*
COc1c(Cl)cc(Cl)cc1C(=O)Nc1ccc(CN2CCCCC2)cc1 | . | -1 | -38 | 0.98 | . | 100*
O=C(O)c1cccc(NC(=S)N/N=C/c2cccc(O)c2)c1 | . | 6 | 78* | 0.41 | . | -4
CSc1cccc(NC(=S)N(CCCN2CCCC2)Cc2cccn2Cc2ccc(Cl)cc2)c1 | . | 0 | -100 | -1 | . | 101*
CCCC(=O)Nc1nc(-c2ccc(Cl)s2)cs1 | . | 4 | . | -0.38 | . | 0
CC1CCCN(CCOCCOc2ccc(Br)cc2Cl)C1 (stereo unspecified) | 54 | 2 | -32 | . | 54 | 97*
c1ccc(-c2nc(N3CCNCC3)nc3ccccc23)cc1 | 57 | -3 | -66 | 0.9 | 40 | 100*
CN(C)CC(C)(C)CNS(=O)(=O)c1ccc(Cl)c(Cl)c1 | 87 | -5 | -72 | 0.6 | 90 | 80*
CCOC(=O)Cc1cc(=O)c2cc(C)ccc2[nH]1 | . | 9 | . | . | . | .
SMILES | bCat KO growth | p97 ATPase inh | Insulin prom inh | ROMK mod | PTEN del growth | L major viab
Cn1c(SC2CCCCC2=O)nnc1-c1ccccc1F (stereo unspecified) | . | 3 | -47 | -0.038 | . | 1
C/C(=N\S(=O)(=O)c1ccc(C)cc1)N1CCN(S(=O)(=O)c2ccccc2)C1C(C)C (stereo unspecified) | 90 | 3 | -25 | -0.065 | 93 | 15
Cc1ccccc1C(=O)Nc1c2c(nc3ccccc13)CCCC2 | 69 | 1 | . | . | 66 | 5
CCC(C)NCCOc1ccc(C(C)(C)c2ccccc2)cc1 (stereo unspecified) | . | -5 | . | -0.5 | . | 100*
Cc1ccc2cc(C(c3nnnn3Cc3ccccc3)N3CCc4ccccc43)c(=O)[nH]c2c1 (stereo unspecified) | 65 | 2 | . | -0.025 | 54 | 42
CN1CCN(/N=C/c2ccc(N(C)c3ccccc3)cc2)CC1 | . | 2 | -5 | 0.34 | . | 83*
CC(C)NC(=S)N/N=C/c1sc(N2CCCCC2)nc1-c1cccs1 | 84 | 4 | -18 | 1.3 | 86 | 17
O=C(Nc1ccc(C(=O)O)cc1)/C(=C\c1cccc([N+](=O)[O-])c1)NC(=O)c1ccc(Br)o1 | . | 1 | -20 | 0.13 | . | 1
CCC(C)c1ccccc1NC(=O)COC(=O)C1=COCCO1 (stereo unspecified) | . | 0 | . | -0.16 | . | -6
COCCCNCCOc1ccc(C)cc1[N+](=O)[O-] | 95 | 8 | 23 | 0.81 | 105 | 90*
OC(CNC1CCCc2ccccc21)COc1c(Cl)cccc1Cl (stereo unspecified) | 23 | -3 | -35 | . | 32 | 93*
Cc1ccc(NCc2nnc(SCC(=O)Nc3nnc(C)s3)n2C)cc1 | . | 6 | 8 | -0.19 | . | -5
CCCCC(NC(=O)c1ccccc1)C(=O)OCC(=O)N1c2ccccc2Sc2ccccc21 (stereo unspecified) | 96 | -3 | 30 | . | 82 | 75*
COc1ccc(CCNC(=O)COc2ccc(N(C)S(=O)(=O)c3ccc(Cl)cc3)cc2)cc1 | . | -5 | . | -1.3 | . | 97*
CC(C)OC(=O)/C(=C\c1ccccc1)NC(=O)c1ccccc1 | . | 1 | . | 0.14 | . | -2
CC(C)c1ccc(C2C3CSCC=C3C(C#N)=C(N)C2(C#N)C#N)cc1 (stereo unspecified) | 38 | 5 | -3 | -2.4 | 50 | 98*
CCC(C)(C)NC(=O)C(c1ccc(C)o1)N(Cc1cccs1)C(=O)Cn1nnc2ccccc21 (stereo unspecified) | 2.8* | -4 | -11 | . | 2.4* | 36
Cc1ccc(/C(O)=C2\C(=O)C(=O)N(CCCN(C)C)C2c2ccccn2)cc1 (stereo unspecified) | . | 1 | 14 | . | . | -1
Cc1cccn2c(=O)c(/C=C(\C#N)C(N)=O)c(Oc3ccccc3)nc12 | . | 9 | . | . | . | .
COCCNC(=O)/C=C/c1c(Cl)cccc1Cl | 94 | -3 | 71* | -0.17 | 95 | -8
CSC1=NCCN1S(=O)(=O)c1ccccc1 | . | 6 | 29 | 0.25 | . | -2
COc1ccccc1CNC(=O)C/C(C)=N/NC(=O)Cc1ccc(OC)c(OC)c1 | 97 | -3 | 14 | 1.2 | 103 | -1
Cc1ccc(SCc2[nH]nc3c2C(C(C)C)C(C#N)=C(N)O3)cc1 (stereo unspecified) | 76 | -1 | -17 | . | 79 | 15
COc1cc(C2(O)CCCCC2C)cc(OC)c1OC (stereo unspecified) | 93 | -3 | -8 | -0.28 | 97 | -5
OC(COCc1cccs1)CN1CCN(c2cccc(C(F)(F)F)c2)CC1 (stereo unspecified) | 73 | 0 | . | . | 92 | 84*

Compound activity as filed in PubChem BioAssay.
